In the library only some 9.2% were active in any assay of this set; here they are far more common.
UCHL1 inh: inhibitors of human UCHL1 deubiquitinase. Ubiquitin carboxyl-terminal hydrolase isozyme L1 (Homo sapiens), P09936. purified UCHL1, Ub-rhodamine cleavage fluorescence. inhibition, % at 20 µM. 47,000 tested, 0.2% active. AID 1645859, 2021
USP17 block: inhibitors of human USP17 deubiquitinase; Ubiquitin carboxyl-terminal hydrolase 17-like protein 5 (Homo sapiens), A8MUK1; purified USP17, Ub-rhodamine cleavage fluorescence, 3 h; inhibition, % at 50 µM; 47,000 tested, 6.5% active
USP7 block: inhibitors of human USP7 deubiquitinase; Ubiquitin carboxyl-terminal hydrolase 7 (Homo sapiens), Q93009; purified USP7, Ub-rhodamine cleavage fluorescence; inhibition, % at 20 µM; 47,000 tested, 0.3% active
OTUD3 block: inhibitors of human OTUD3 deubiquitinase; AID 1645858, 2021; purified OTUD3, Ub-rhodamine fluorescence, 2 h; inhibition, % at 25 µM; OTU domain-containing protein 3 (Homo sapiens), Q5T2D3; 47,000 tested, 0.7% active
USP10 inh: inhibitors of human USP10 deubiquitinase; purified USP10, Ub-rhodamine fluorescence, 60 min; inhibition, % at 20 µM; 47,000 tested, 1.1% active; Ubiquitin carboxyl-terminal hydrolase 10 (Homo sapiens), Q14694
Target sequence (Q14694 whole entry, looked up): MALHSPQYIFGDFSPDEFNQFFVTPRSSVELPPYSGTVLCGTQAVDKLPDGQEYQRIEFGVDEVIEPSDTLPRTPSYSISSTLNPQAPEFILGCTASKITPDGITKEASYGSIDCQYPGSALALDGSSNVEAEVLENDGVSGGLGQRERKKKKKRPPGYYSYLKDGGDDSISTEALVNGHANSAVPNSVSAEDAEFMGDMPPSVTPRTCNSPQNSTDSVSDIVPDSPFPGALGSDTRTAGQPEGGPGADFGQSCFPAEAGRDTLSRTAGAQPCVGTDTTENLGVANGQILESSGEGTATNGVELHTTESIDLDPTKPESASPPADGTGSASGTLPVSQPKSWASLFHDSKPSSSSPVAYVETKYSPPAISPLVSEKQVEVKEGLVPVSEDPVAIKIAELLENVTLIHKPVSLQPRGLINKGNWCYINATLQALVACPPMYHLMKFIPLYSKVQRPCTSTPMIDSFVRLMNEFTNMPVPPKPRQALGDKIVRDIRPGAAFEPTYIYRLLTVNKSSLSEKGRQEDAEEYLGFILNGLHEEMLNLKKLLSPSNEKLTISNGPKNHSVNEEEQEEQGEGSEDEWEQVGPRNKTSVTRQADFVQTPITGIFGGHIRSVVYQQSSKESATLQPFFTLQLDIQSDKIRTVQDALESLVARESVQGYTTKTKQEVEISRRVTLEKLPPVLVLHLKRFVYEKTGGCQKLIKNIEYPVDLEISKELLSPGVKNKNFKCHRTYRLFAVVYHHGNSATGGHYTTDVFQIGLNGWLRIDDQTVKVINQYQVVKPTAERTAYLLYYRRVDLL
USP8 block: inhibitors of human USP8 deubiquitinase; Ubiquitin carboxyl-terminal hydrolase 8 (Homo sapiens), P40818; purified USP8, Ub-rhodamine cleavage fluorescence, 30 min; inhibition, % at 20 µM; 47,000 tested, 4.2% active; AID 1645853, 2021
An asterisk follows results filed as active. Rule as the data show it: active = inhibition above about 30%; inactive = the rest.

SMILES	UCHL1 inh	USP17 block	USP7 block	OTUD3 block	USP10 inh	USP8 block
CO\C=C(C(=O)OC)/C(C)=C\C=C\c1ccc(OCC=C(C)C)c(O)c1	7	40*	4	7	21	8
COc1ccc(N(Cc2cc3cc(OC)ccc3[nH]c2=O)S(=O)(=O)c2ccccc2)cc1	0	-1	2	1	4	-21
O=C(c1cccc(F)c1)N1CCC(c2nc(-c3ccc(F)cc3)no2)CC1	2	2	-27	13	1	9
COc1cccc(NS(=O)(=O)c2ccc(Oc3ccccc3OC)cc2)c1	7	36*	14	17	16	20
Cc1cc(CN2CCOCC2)c(NC(=O)c2ccco2)s1	-2	-11	-2	0	-3	-7
CCn1cnc2cc(NCc3ccc(OC)cc3OC)ccc21	-4	11	-5	-7	-1	5
COc1cccc(/C=C2\C(=O)N(c3cccc(C)c3)C(=O)c3ccccc32)c1	-8	43*	-10	-5	-7	66*
CN(C)C(=O)N1CC2(CCN(S(=O)(=O)c3ccccc3)CC2)C2(CCN(C)C2=O)C1 (configuration not stated)	0	17	6	10	0	1
CCSc1ncc2c(=O)n(CC(=O)N(C)C3CCCCC3)cnc2n1	3	5	4	0	-2	11
O=C(NCCc1ccccc1)c1cc2ccccc2c(=O)s1	8	73*	29	3	18	2
CC(C)Cc1ccc(-c2cc3nc(NCCc4ccncc4)ccn3n2)cc1	-1	-26	5	-8	-13	-26
Cn1c2ccccc2c(=O)c2c(=O)n(Cc3ccco3)c(C3CCCCC3)nc21	2	8	3	8	-2	30*
COc1cccc(-c2ccc(SCC(=O)Nc3ccc(NC(C)=O)cc3)nn2)c1	-6	7	-5	8	-1	-18
COc1ccc(NC(=O)COc2ccccc2-c2nnc(-c3ccccc3)o2)cc1	2	35*	6	4	2	14
Cc1cc(=O)n(CC(=O)Nc2ccc(F)cc2)c(N2CCCCC2)n1	-1	-5	-44	-3	2	-19
Cc1cccc(NC(=O)c2nc(N3CCOCC3)c3cnn(C)c3n2)c1	1	44*	6	9	3	1
Cc1ccc(CCNC(=O)c2cc(Nc3ccccc3C)nc3ccccc23)cc1	6	-5	-7	-9	11	-3
COc1ccccc1CNC(=O)CCn1c(=O)c2ccccc2n(Cc2cccc([N+](=O)[O-])c2)c1=O	3	6	6	9	5	-4
CCOc1ccc(NC(=O)CSCc2nc(-c3ccc(OC)c(OC)c3)no2)cc1	3	47*	4	13	-1	34*
COc1ccc(CNC(=O)c2ccc3c(=O)nc4c(-c5cccc(C)c5)n[nH]n4c3c2)cc1	1	10	22	18	41*	61*
COc1ccc(C(=O)CSc2nc(-c3ccco3)nc3c2c(=O)n(C)c(=O)n3C)cc1	0	-4	3	0	-1	2
O=C(Nc1ccc(F)c(Cl)c1)C1CCN(C(=O)c2cc(-c3ccncc3)n[nH]2)CC1	9	16	12	7	8	12
COc1ccc(CC(=O)NCCC(c2ccccc2)c2ccccc2)cc1	1	7	2	10	9	10
COc1ccc(CC(=O)NCC(c2cccnc2)N2CCc3ccccc3C2)cc1 (configuration not stated)	-3	2	-3	-7	-3	14
Cc1cc(NC(=O)c2cc(-c3ccccn3)n[nH]2)ccc1Br	0	-13	8	-7	18	8
SMILES	UCHL1 inh	USP17 block	USP7 block	OTUD3 block	USP10 inh	USP8 block
Cc1sc(NC(=O)C2(c3ccc(Cl)cc3)CCC2)nc1-c1ccc2c(c1)CCN2C(=O)c1ccccc1F	-4	4	-1	-35	-5	-14
COC(=O)c1sc2ccccc2c1NC(=O)c1ccc(Br)s1	0	70*	4	12	9	0
Cc1cccc(-c2noc(CCn3c(=O)[nH]c4ccccc4c3=O)n2)c1	0	61*	3	5	1	14
O=C1CC(O)C(C2=CC(=O)c3c(O)cccc3C2=O)O1 (configuration not stated)	28	71*	-143	71*	-13	-94
COc1ccccc1-c1cc(NC(C)=O)c2ncc(-c3ccc(S(C)(=O)=O)cc3)n2c1	0	39*	1	-16	-4	69*
Cc1cccc2cc(CN(Cc3ccc4c(c3)OCO4)C(=O)NCc3ccccc3)c(=O)[nH]c12	6	20	9	13	9	13
COCC1CN(c2ccncn2)Cc2cn(CC3CCCC3)nc21 (configuration not stated)	-5	-45	-16	-16	-3	-154
Cn1c(NC(=O)c2cccc(Br)c2)c(-c2ccc(Cl)cc2)c(=O)c2ccccc21	-3	41*	-1	-8	15	-6
O=C(COC(=O)c1n[nH]c2ccccc12)Nc1ccc2c(c1)CCC2	1	-4	12	-2	11	30*
O=C(c1nc(-c2cn(-c3cccc(F)c3)nn2)no1)N1CCOCC1	-1	-7	-8	-2	1	4
CCc1cccc(N2C(=O)c3ccccc3C2C(=O)NCc2ccccc2OC)c1 (configuration not stated)	-3	7	1	-1	19	32*
CC(=O)Nc1ccc(S(=O)(=O)N2CCCC(C(=O)NCc3ccncc3)C2)cc1 (configuration not stated)	-3	-6	3	-4	-5	0
CN1CCc2c(sc3nc(SCC(=O)NCc4ccco4)nc(N)c23)C1	-22	-98	-24	-113	-7	-22
Cc1ccccc1C(=O)Nc1ccc(NC(=O)CN2CCOCC2)cc1	-2	-17	0	-11	-2	-1
CC(=O)c1ccc(S(=O)(=O)N2CCC3(CC2)NC(=O)c2ccccc2N3)cc1	0	16	8	3	21	33*
O=c1[nH]c2ccccc2nc1-c1ccccc1NS(=O)(=O)c1ccccc1	2	5	8	3	1	10
O=C(NCCCN1CCOCC1)c1nc(-c2ccc3cc[nH]c3c2)no1	-1	11	4	10	1	3
COc1ccccc1OC(C)C(=O)Nc1ccc2nsnc2c1 (configuration not stated)	6	32*	-4	17	4	73*
Cn1c(=O)c2c(nc(N3CCc4ccccc4C3)n2CCSc2nc3ccccc3s2)n(C)c1=O	8	16	-13	23	4	8

From PubChem BioAssay
